Screens as filed in PubChem BioAssay.
FPRL1 binder – human FPRL1 ligands by binding competition, primary screen, cell-based, FPR counter-screen, flow cytometry. inhibition, % (test concentration not listed). 24,000 compounds, 0.3% hits. FPRL1-expressing cells, fluorescent ligand binding inhibition;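 note: 0% = buffer alone and 100% = receptor blocker peptide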
VLA-4 allo ag – enhancers of LDV-FITC binding to VLA-4 integrin, primary screen, Jurkat cells, flow cytometry. Integrin alpha-4 (Homo sapiens), P13612. 24,000 tested, under 10 active. activation, % at 10 µM (by protocol);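 active = fluorescent ligand binding to cells raised by more than 40% of the manganese-induced maximum; inconclusive = compound's own fluorescence above 85% of the ligand control signal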;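 note: 0% = ligand binding without compound and 100% = manganese-stimulated maximal binding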
Autofluor Jurkat – compound autofluorescence on Jurkat cells, primary screen, artefact control for VLA-4 allosteric ligand project, cell-based, flow cytometry. active compounds read high; 1 = vehicle-only cell background. 24,000 compounds, 0.61% hits. AID 576, 2007. fluorescence ratio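 (tested at 10 µM compound in the well)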;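 active = fluorescence ratio above 2.44, which is 1 plus 3 SD of all ratios; inconclusive = signal too bright to measure linearly, ratio around 10 or more; inactive = fluorescence ratio below 2.44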;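 note: green fluorescence of cells measured with 488 nm excitation and 530 nm emission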
FPR ligand – human FPR ligands by binding competition, primary screen, cell-based, FPRL1 counter-screen, flow cytometry. 24,000 compounds, 0.74% hits. inhibition, % (no concentration beside the values). FPR-expressing cells, fluorescent ligand binding. AID 440, 2006. fMet-Leu-Phe receptor (Homo sapiens), P21462;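 note: 0% = buffer wells and 100% = receptor blocker peptide wells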
Target sequence (P21462 whole entry, looked up): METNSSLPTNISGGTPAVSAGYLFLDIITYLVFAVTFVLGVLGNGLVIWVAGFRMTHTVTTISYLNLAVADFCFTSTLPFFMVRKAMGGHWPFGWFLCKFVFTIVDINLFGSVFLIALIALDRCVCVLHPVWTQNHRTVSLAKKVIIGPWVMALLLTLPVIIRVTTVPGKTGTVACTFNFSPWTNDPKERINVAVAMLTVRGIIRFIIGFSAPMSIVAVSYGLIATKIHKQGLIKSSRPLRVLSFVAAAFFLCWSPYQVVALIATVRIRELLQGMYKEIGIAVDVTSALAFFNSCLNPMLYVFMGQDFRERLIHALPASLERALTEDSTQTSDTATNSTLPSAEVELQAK
Proteasome disasm – inhibitors of ATP-driven 26S proteasome dissociation, primary screen, biochemical, bead-based flow cytometry, GFP-tagged proteasome. AID 751, 2007. 24,000 compounds, 0.2% hits. anti-FLAG beads, GFP-proteasome disassembly. inhibition of disassembly, % (no concentration beside the values);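 active = inhibition of disassembly above about 33%, limit read from the data; inconclusive = likely self-fluorescent, control bead median signal at least 40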;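 note: plate controls were ATP control with full disassembly for no effect and ATP-gamma-S intact proteasomes for full effect; higher percent means more bead fluorescence retained so stronger block of disassembly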
VLA-4 antagonist – inhibitors of LDV-FITC binding to Mn2+-activated VLA-4, primary screen, Jurkat cells; inhibition, % at 10 µM (by protocol); Integrin alpha-4 (Homo sapiens), P13612; LDV-FITC binding with Mn2+, flow cytometry; 100% = Mn2+-driven binding gain fully reversed; 24,000 compounds, 0.2% hits;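 active = inhibition above 50%; inconclusive = compound itself fluorescent, judged against control cell fluorescence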;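 note: 0% = Mn2+ stimulated cells lacking compound and 100% = ligand binding without Mn2+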
* = called active by the depositor; ? = inconclusive; . = not tested or not shown. This is a sample that favours compounds with a hit; in the whole collection about 1.9% have one here. Cut-off read from the data, not from the text of the source, unless noted: active = inhibition above about 30%; inconclusive = no clear call, values can overlap the other calls; inactive = below that.

SMILES	FPRL1 binder	VLA-4 allo ag	Autofluor Jurkat	FPR ligand	Proteasome disasm	VLA-4 antagonist
CCn1c2ccccc2c2cc(N)ccc21	2	?	3.4*	8	?	?
CCOC(=O)N1CCC(NC(=O)c2cc(C(=O)Nc3ccc(OC)c(OC)c3)ccc2CO)CC1	34*	3	1.1	15	-1	?
CCCCOc1ccc(-c2nnn(CC(=O)Nc3ncc(CC(=O)OCC)s3)n2)cc1	-10	-34	1	-1	0	94*
CCCCn1c(SCC(=O)Nc2cc(C)[nH]n2)nc2ccsc2c1=O	-11	-6	1.1	1	-1	9
O=C(NC1CCCCCC1)C1c2ccccc2C(=O)N1Cc1cccnc1 (stereo not given)	3	-2	1.1	4	2	0
c1cncc(-c2nc3c4ccccc4nc(N4CCC(N5CCCCC5)CC4)n3n2)c1	-2	-1	1.1	-1	8	-13
CC1CCCCN1S(=O)(=O)c1ccc(C(=O)Nc2nnc(-c3ccccc3Cl)o2)cc1 (stereo not given)	1	-2	1.1	4	-1	-12
COc1cc(C)nc(SCC(N)=O)n1	8	5	1	-2	-1	-4
CCOC(=O)N1CCC(NC(=O)c2cc(C(=O)Nc3cccc(OC)c3)ccc2CO)CC1	3	4	1	6	-1	-28
CCOC(=O)C1=C(C)Nc2nnnn2C1c1cccc(OC)c1OC (stereo not given)	6	-7	0.99	2	-1	-4
c1cc(-c2nc3cc(Oc4ccc5oc(-c6ccncc6)nc5c4)ccc3o2)ccn1	-7	-8	1.1	1	1	-2
CCC(=O)c1ccc(OCC(O)Cn2cnc3ccccc32)cc1 (stereo not given)	-2	?	3.2*	-6	0	?
COc1ccccc1Cn1c(-c2ccco2)nc2nc3ccccc3nc21	-9	?	2.6*	5	6	?
COc1ccc(-c2nnc(NC(=O)c3ccc(S(=O)(=O)N4COCC4(C)C)cc3)o2)cc1	-2	?	6.3*	-6	-2	?
COC(=O)C1=C(NC(=O)c2cccc(C)c2)CCS1	3	4	0.97	-3	1	0
COC(=O)c1ccc2c(c1)N(Cc1nc(-c3ccc(Cl)cc3)oc1C)C(=O)C1CCCN21 (stereo not given)	-5	6	1.1	0	138*	15
CCSc1nnc(NC(=O)CSc2nnc(Cc3cccn3C)n2CCc2ccccc2)s1	-2	-2	1.1	34*	-1	-2
COc1ccc(CCn2c(-c3ccco3)nc3nc4ccccc4nc32)cc1	-6	?	1.7	5	9	?
CC(=O)OCCNc1cc(N2CCN(C)CC2)c2noc3c2c1C(=O)c1ccccc1-3	53*	-6	1.2	6	-3	14
Cc1cc(NC(=O)c2cc(C3CC3)on2)no1	3	1	1.1	4	0	6
O=c1c[n+]([O-])c2ccccc2n1OCc1c(F)cccc1F	2	?	3.1*	-5	13	?
COc1ccccc1-c1c(C)oc2c(CN3CCN(CCO)CC3)c(O)ccc2c1=O	1	.	.	-7	.	.
CCOc1ccc(/C(O)=C2/C(=O)C(=O)N(CC3CCCO3)C2c2ccc(C)o2)cc1 (stereo not given)	-6	.	.	26	.	.
Cc1ccc(C)c(/C(O)=C2\C(=O)C(=O)N(CCCn3ccnc3)C2c2ccncc2)c1 (stereo not given)	25	.	.	37*	.	.
CNC(=O)C1C2C=CC3(O2)C1C(=O)N(C1CC1)C3C(=O)NCc1ccc(OC)cc1 (stereo not given)	-4	-2	1	2	-2	-14
Cc1noc(/C=C/c2ccco2)c1S(=O)(=O)N1CCC(C(=O)N2c3ccccc3CC2C)CC1 (stereo not given)	-4	2	1.1	-4	105*	-4
CCCCCNC(=O)CCn1c(=O)oc2ccccc21	0	8	1	0	0	-9
O=C1c2ccccc2-c2nc3ncnn3c(-c3ccccc3Cl)c21	-14	?	3.7*	-12	-1	?
CCOC(=O)C1=C(C)N=c2s/c(=C\c3cccn3C)c(=O)n2C1c1cccc(OC)c1OC (stereo not given)	-23	?	7.8*	-18	14	?
